Bioassay records: PubChem, University of Kansas High Throughput Screening Laboratory
The entries come from a sample that favours hits as a whole.
mHTT CaM bind: mutant huntingtin-calmodulin interaction inhibitors – biochemical, AlphaScreen, primary screen; AlphaScreen His-mHTT/GST-CaM binding, luminescence; inhibition, % at 15 µM; 3.6% of 190,000 active; AID 1671202, 2021;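 note: 0% = both proteins with DMSO and 100% = one protein alone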
Pf apPOL inh: Pf-apPOL inhibitors, biochemical, fluorescence; Plasmodium falciparum apicoplast DNA polymerase (apPOL); Recombinant Pf-apPOL, molecular beacon fluorescence, 1.5 h; inhibition, % at 10 µM; 0.25% of 210,000 active
* = called active by the depositor; . = not tested or not shown. Cut-off read from the data, not from the text of the source: active = inhibition above about 50%; inactive = the rest.

SMILES	mHTT CaM bind	Pf apPOL inh
COc1ccc(OC)c(C2N(c3ccc(Cl)c(Cl)c3)C(=O)C3CCCN32)c1 (centres undefined)	100*	-2
CN(Cc1ccco1)S(=O)(=O)c1ccc2[nH]c3c(c2c1)CCCCC3	78*	-4
COc1cccc(CNC(=O)NC2CCN(c3nccnc3OC)C2)c1 (centres undefined)	-5	-6
CCCNc1cc(N2CCC(CCC(=O)NC3CCN(C(=O)OCC)CC3)CC2)ncn1	1	-6
Oc1ccc(N=Nc2ccccc2)c(O)c1	.	36
CCN1CCC(=C2C(C#N)=C(N)C(C#N)(C#N)C3=CCN(CC)CC32)CC1 (centres undefined)	-1	.
c1ccc(-c2nc(-c3ccc4c(c3)sc3ccccc34)c(-c3ccccc3)[nH]2)cc1	55*	.
CN1c2cc(C(=O)N3CCN(c4cccc(Cl)c4)CC3)ccc2C(=O)N2CCCCC21 (centres undefined)	97*	3
COc1ccc(OC)c(C2C=C(c3cccc(Br)c3)Nc3nnnn32)c1 (centres undefined)	56*	9
O=C(Nc1ccccc1C(F)(F)F)c1cc([N+](=O)[O-])nn1Cc1ccccc1	1	-12
O=C(Cc1csc(NC(=O)c2ccsc2)n1)Nc1cccnc1	1	-5
c1ccc(-c2noc(-c3ccco3)n2)nc1	4	-12
COc1ccc(-c2nc(-c3ccc(F)cc3)c[n+]3ccc4cc(OC)c(OC)cc4c23)cc1OC	78*	.
COc1ccc(N2CCN(CC(O)COC3CCC(C(C)(C)C)CC3)CC2)cc1 (centres undefined)	34	-3
COc1ccc(/C=C/c2ccc3c(Cl)ccc(O)c3n2)cc1	79*	-3
O=S(=O)(O)c1cc(-c2nnc(-c3ccccn3)nc2-c2ccc(S(=O)(=O)O)o2)co1	100*	.
COc1cc2c(cc1OC)CN(Cc1cccc(OCc3ccccc3)c1)CC2	24	-1
COc1ccc(-c2ncccc2CNC(=O)c2cccc(OC)c2)cc1	7	-8
CCOc1ccc(C=C2SC(=S)N(CCCCCC(=O)O)C2=O)cc1OC	47	14
COc1ccccc1-n1nc(C(=O)N2CCCc3ccccc32)c2ccccc2c1=O	14	-6
Cc1ccccc1C(=O)Nc1c(C)cccc1C	-1	-4
O=C(O)CN1C(=O)S/C(=C\c2ccco2)C1=O	5	-3
O=C1[C@H](Cc2ccccc2)NCCCC[C@H](c2ccc(Cl)cc2)N1Cc1ccccc1	37	-6
COc1ccc(-c2n[nH]c3c2C(c2ccc(OC)cc2)N(c2ccccc2)C3=O)cc1 (centres undefined)	43	-2
CC12CCC3c4ccc(O)cc4CCC3C1CC(=Cc1ccc(Cl)cc1)C2O (centres undefined)	100*	-9
SMILES	mHTT CaM bind	Pf apPOL inh
CC(=O)N1CCCC1c1nc2cc(-c3ccc(N(C)C)cc3)ccc2o1 (centres undefined)	86*	-10
COc1cccc2cc(C(N)=O)c(=Nc3ccc(C(N)=O)cc3)oc12	-18	1
Cc1cccc(NC(c2ccc(Cl)cc2)c2ccc3cccnc3c2O)n1 (centres undefined)	98*	-12
Cn1c(N2CCN(S(=O)(=O)CCN3C(=O)CCCC3=O)CC2)nc2ccccc21	-7	-7
O=C(CC1COc2ccccc2NC1=O)Nc1cccc2ccccc12 (centres undefined)	69*	-80
C=CCc1ccccc1OCC(O)CN1CCCCC1 (centres undefined)	-6	-6
CS(=O)(=O)Nc1cccc(NC(=O)Cc2csc(NC(=O)c3cnccn3)n2)c1	97*	20
CCC(=O)NC(c1ccccc1)c1ccc2cccnc2c1O (centres undefined)	100*	0
Cc1cccc(NCN2C(=O)S/C(=C\c3ccc(F)cc3)C2=O)c1	55*	-1
N=c1c(C(=O)NCCc2ccccc2)cc2c(=O)n3ccccc3nc2n1Cc1ccco1	52*	-17
CC(C)(C)N1Cc2nnn(Cc3ccccc3)c2-c2cc(F)ccc2S1(=O)=O	-6	-2
O=C(Nc1c2c(nn1-c1ccc(Oc3ccccc3)cc1)CSC2)C1CC1	56*	-10
CC(C)(C)C(=O)N1CCCC1c1ccc(Cl)cc1 (centres undefined)	-12	-2
c1ccc(Cn2cnnc2C2CCCN(Cc3ccccn3)C2)cc1 (centres undefined)	94*	-26
Nc1c(F)c(F)nc(F)c1F	-3	.
Cn1cc2c3c(cccc31)CN(C(=O)c1cccc(Cl)c1)CC2	73*	-8
O=C(Nc1ccccc1N1CCCN(Cc2ccccc2)C1=O)c1cccs1	2	0
Cc1cccc(NCc2ccc3c(c2)OCO3)c1	39	7
N=c1sc2ccccc2n1-c1ccccc1	.	-13
O=C(NC1CCCC1)C1CCN(c2nc3ccsc3c(=O)n2-c2ccccc2)CC1	0	3
O=c1nc(/C=C/c2cccn2-c2ccc([N+](=O)[O-])cc2)cc(C(F)(F)F)[nH]1	8	-1
COc1ccccc1C(=O)N1CCN(C(=O)C(c2ccccc2)c2ccccc2)CC1	21	-10
O=S(=O)(NCCc1ccccc1)c1ccc2[nH]c3c(c2c1)CCCC3	95*	-1
Cc1cc(N)c(-n2cc3c(c2-c2ccccc2)c(=O)n(C)c(=O)n3C)cc1C	13	82*
CN1CCC2(CC1)N=C(c1ccccc1O)CC(c1ccccc1O)N2 (centres undefined)	28	0
SMILES	mHTT CaM bind	Pf apPOL inh
CCOC(=O)CCc1c(CC(=O)OCC)c[nH]c1C=NO	.	99*
COc1ccc(C=C2Oc3c(ccc(OCC(N)=O)c3C)C2=O)c(OC)c1	6	-10
Cc1cccc(NC(=O)C2CCCN(c3nnc4cccc(C)n34)C2)c1 (centres undefined)	10	-5
O=C1OC(c2ccc(Cl)c([N+](=O)[O-])c2)=N/C1=C\c1c(F)cccc1Cl	-3	-6
Clc1cccc(C2Oc3ccccc3C3CC(c4ccccc4)=NN32)c1Cl (centres undefined)	-9	.
CCC(=O)Nc1nc2ccccc2n1Cc1ccc(Cl)cc1	72*	-7
O=C(Nc1ccccc1)N1CCC(n2c(-c3ccco3)nc3cccnc32)C1 (centres undefined)	1	0
O=C(c1cccnc1)N1CCCC1c1ccccc1F (centres undefined)	3	-3
CC1(CO)CCCN1C(=O)c1ccsc1 (centres undefined)	-2	-2
O=c1c2ccccc2c(-c2ccc(F)cc2)nn1-c1cc(N2CCOCC2)ccc1[N+](=O)[O-]	35	0
CCNC(=O)c1ccc(-c2csc(C)n2)cc1	-2	-6
c1ccc(C2Oc3ccccc3C3CC(c4cccs4)=NN32)cc1 (centres undefined)	35	5
O=C(Nc1ccccc1F)c1cccc(F)c1	-2	-1
COc1ccc(Cl)cc1NC(=O)C(=O)O	-2	1
